Assay results from PubChem BioAssay.

Assay: inhibitors of poly I:C-induced TLR3 signaling, primary screen, cell-based, poly I:C stimulus, luciferase, 10K MLSCN set (AID 602277)
Conditions: HEK293-TLR3 RL24 IRF3 luciferase reporter, at 10 µM, stronger effect = higher value;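 active = inhibition of the reporter signal at or above 50%; inactive = inhibition below 50%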

inhibition, inactive:
COc1cccc(-c2nnc(NC(C)=O)o2)c1 6.47%
CC1(C)CC(=O)C(C#N)=C(NCCCO)C1 9.83%
COc1cccc(-c2noc(-c3cccs3)n2)c1 -8.84%
CCOC(=O)CCc1c(C)nc2cc(-c3ccc(F)cc3)[nH]n2c1=O 22.2%
CCOC(=O)c1c(C)[nH]c(C(=O)COC(=O)C2CC2C)c1C (centres undefined) -115%
CCN(CC)S(=O)(=O)c1ccc(F)c(C(=O)NCCC(C)C)c1 -20.2%
CCOC(=O)c1cnn(-c2cc(C)nc3c(-c4ccccc4)c(C)nn23)c1N 17.2%
CC(NCc1ccco1)C(=O)N1CCc2ccccc2C1 (centres undefined) 1.37%
COc1ccc(OC)c(-c2nnc(SCC(=O)NC3CCCCC3)o2)c1 0.755%
O=C1NC2(Nc3ccccc31)C(=O)Nc1ccccc12 (centres undefined) 37.4%
CCN(CC)CCCN1C(=O)C(=O)/C(=C(/O)c2ccc3c(c2)OCO3)C1c1ccccn1 (centres undefined) 12.1%
COc1ccc(Cn2nnnc2C(c2cc3cc(C)cc(C)c3[nH]c2=O)N2CCOCC2)cc1 (centres undefined) 24.9%
COCCN(CCOC)Cc1c(C)[nH]c2ccccc2c1=O 24.8%
CN(CCNS(=O)(=O)c1ccc2c(c1)oc(=O)n2C)Cc1ccccc1 39.8%
CCOC(=O)c1c(C)[nH]c(C)c1C(=O)COc1ccc(NC(=O)c2ccco2)cc1 20.5%
CCCCn1c(NCCC)nc2c1c(=O)[nH]c(=O)n2C 29.1%
COc1cccc(C2C(C(N)=O)=C(C)Nc3nc(CCCO)nn32)c1OC (centres undefined) 7.06%
C(=N/n1c2ccccc2c2ccccc21)/c1ccco1 29.6%
COC(=O)Cc1c(C)nc2nc[nH]n2c1=O 13.4%
Cc1cccc(CC(=O)Nc2c3c(nn2-c2cccc(Cl)c2)CS(=O)C3)c1 (centres undefined) -33.4%
Cc1ccc(CNC(=O)COC(=O)c2c(C)noc2C)cc1 16.4%
CCOCCc1nnc(NC(=O)c2ccc(OC)c(OC)c2)s1 20%
Cc1cccc(C2CC(c3ccccc3)Nc3nc(N)nn32)c1 (centres undefined) 18.7%
Cc1nn(C)c(C)c1NC(=O)CCSc1nc(-c2ccco2)cc(C(F)(F)F)n1 -10.1%
